From PubChem BioAssay (EPA / NIEHS) come the findings set out here.

Active and inactive are the calls of the source. Rule for the calls: active = hit-call score of the fitted dose curve at least 0.9, where 1 is the maximum; inactive = score below 0.9.

The nature of one experiment: ATG_GRE_CIS: Attagene CIS-FACTORIAL HepG2 Assay for human Glucocorticoid Response Elements (GRE) (AID 2282947). Particulars: HepG2 GRE cis-reporter, Attagene multiplex mRNA; actives raise or lower the signal. A digest of the protocol: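 Transiently transfected HepG2 cells carrying GRE cis-reporter units (endogenous TF activity) dosed 24 h; reporter mRNA quantified by RT-PCR, 6-FAM labelling, HpaI digestion and capillary electrophoresis. Bidirectional fit versus DMSO baseline.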
As to `CC(Br)C(=O)O` (stereo not drawn), the call was inactive.
Take `Nc1ccc(-c2ccc(N)c(Cl)c2)cc1Cl`: the compound was classed as inactive.
On the same count and under the same terms, for `O=C(NCO)NCO` the value was “inactive”; for `COc1cccc(C=O)c1`, “inactive”.
Still for that read-out and setting: for `OCC(O)CCl` (stereo not drawn) the value was “inactive”; for `Cc1ccccc1C(=O)Nc1cccc(OC(C)C)c1`, “inactive”; for `CC(C)(c1ccc(OCC2CO2)cc1)c1ccc(OCC2CO2)cc1` (stereo not drawn), “inactive”.
Still for that read-out and setting: for `CCC[CH2][Sn]([CH2]CCC)([CH2]CCC)[O]C(=O)c1ccccc1` the value was “inactive”; for `Nc1ccc(N=Nc2ccc(-c3ccc(N=Nc4c(S(=O)(=O)O)cc5cc(S(=O)(=O)O)c(N=Nc6ccccc6)c(O)c5c4N)cc3)cc2)c(N)c1`, “inactive”.

A short description of another experiment: ATG_ISRE_CIS: Attagene CIS-FACTORIAL HepG2 Assay for human Interferon Regulatory Factor 1 (IRF1) binding to an Interferon-Stimulated Response Element (ISRE) (AID 2282948). Particulars: HepG2 ISRE cis-reporter (Attagene), mRNA transcription readout; actives raise or lower the signal. An outline of the steps: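 Transiently transfected HepG2 cells carrying cis-element reporter units, dosed 24 hours. Reporter mRNA quantified by RT-PCR, fluorescent primer extension, HpaI digestion and capillary electrophoresis. Bidirectional fitting relative to DMSO.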
On to `Cc1cc(=O)[nH]o1`, for which the compound was called inactive.
Regarding `CCCCC(CC)CO[N+](=O)[O-]` (stereo not drawn), the outcome was inactive.
Same read-out and setting: under `COP(=S)(OC)Oc1c(Cl)cc(C)cc1Cl` stands “inactive”; under `O=Cc1cccc(Oc2ccccc2)c1`, “inactive”; under `COP(=S)(OC)Oc1ccc(S(=O)(=O)N(C)C)cc1`, “inactive”.
Same read-out and setting: under `CCCCCCCCc1ccc(O)cc1` stands “inactive”; under `CC(=O)C(Cl)C(=O)N(C)C` (stereo not drawn), “inactive”; under `Cl/C=C/Cl`, “inactive”.
Same read-out and setting: under `O=P(O)(O)CN(CP(=O)(O)O)CP(=O)(O)O` stands “inactive”; under `O=CC=O`, “inactive”; under `O=c1[nH]c(=O)[nH]c(=O)[nH]1`, “inactive”.
As to `CNC`, the compound was called inactive.
Still for that read-out and setting: under `CC(=O)c1cc(C(C)(C)C)cc2c1CCC2(C)C` stands “inactive”; under `CCc1ccccc1N`, “inactive”.
Regarding `O=C(CCl)CCl`, the AC50 is 33.4 µM (active).
Take `ClCc1ccccn1`: the result was inactive.
As to `O=C/C=C/c1ccccc1`, the compound was called inactive.
Regarding `CC(C#N)CCC#N` (stereo not drawn), the compound was called inactive.
Still for that read-out and setting: for `O=C1C(Cl)=C(Cl)C(=O)c2ccccc21` the value was “inactive”; for `ClCC(Cl)CCl`, “inactive”; for `COc1cc(OC)nc(NC(=O)NS(=O)(=O)c2ncccc2C(=O)N(C)C)n1`, “inactive”.
Turning to `ClC1=C(Cl)[C@]2(Cl)[C@H]3[C@H]([C@H]4C=C[C@H]3C4)[C@@]1(Cl)C2(Cl)Cl`, the compound was called inactive.
The same measure, in the same setting: under `COP(=S)(OC)Oc1cc(Cl)c(Cl)cc1Cl` stands “inactive”; under `C=CC#N`, “inactive”.
Take `ClC(Cl)=C(Cl)C(Cl)=C(Cl)Cl`: the AC50 was 100 µM (active).
With `O=S(=O)(c1ccc(Cl)cc1)c1ccc(Cl)cc1`, the outcome was inactive.
Still for that read-out and setting: for `CC(Br)C(=O)O` (stereo not drawn) the value was “inactive”; for `Nc1ccc(-c2ccc(N)c(Cl)c2)cc1Cl`, “inactive”.
On the same count and under the same terms, for `O=C(NCO)NCO` the value was “inactive”; for `COc1cccc(C=O)c1`, “inactive”.
Still for that read-out and setting: for `OCC(O)CCl` (stereo not drawn) the value was “inactive”; for `Cc1ccccc1C(=O)Nc1cccc(OC(C)C)c1`, “inactive”.
As to `CC(C)(c1ccc(OCC2CO2)cc1)c1ccc(OCC2CO2)cc1` (stereo not drawn), the AC50 was 58 µM (active).
For `CCC[CH2][Sn]([CH2]CCC)([CH2]CCC)[O]C(=O)c1ccccc1`, the compound was called inactive.
The same measure, in the same setting: under `Nc1ccc(N=Nc2ccc(-c3ccc(N=Nc4c(S(=O)(=O)O)cc5cc(S(=O)(=O)O)c(N=Nc6ccccc6)c(O)c5c4N)cc3)cc2)c(N)c1` stands “inactive”.

The nature of another experiment: ATG_M_32_CIS: Attagene CIS-FACTORIAL HepG2 Assay for M32 Transcription Factor (Internal Marker) (AID 2282949).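 Note: background control marker of the multiplexed CIS panel rather than a real target.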 Particulars: HepG2 Attagene cis-factorial M32 reporter, mRNA; actives raise or lower the signal. A digest of the protocol: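 Fluorescent capillary electrophoresis peaks of HpaI-digested, FAM-labelled RT-PCR reporter products give the signal. Source: transiently transfected human liver HepG2 cells, 24 h after chemical dosing; bidirectional fitting against DMSO.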
As for `Cc1cc(=O)[nH]o1`, the outcome was inactive.
Regarding `CCCCC(CC)CO[N+](=O)[O-]` (stereo not drawn), the result was inactive.
The same measure, in the same setting: under `COP(=S)(OC)Oc1c(Cl)cc(C)cc1Cl` stands “inactive”.
Same read-out and setting: under `O=Cc1cccc(Oc2ccccc2)c1` stands “inactive”; under `COP(=S)(OC)Oc1ccc(S(=O)(=O)N(C)C)cc1`, “inactive”.
Same read-out and setting: for `CCCCCCCCc1ccc(O)cc1` the value was “inactive”; for `CC(=O)C(Cl)C(=O)N(C)C` (stereo not drawn), “inactive”; for `Cl/C=C/Cl`, “inactive”.
Turning to `O=P(O)(O)CN(CP(=O)(O)O)CP(=O)(O)O`, the compound was called inactive.
On the same count and under the same terms, under `O=CC=O` stands “inactive”.
Take `O=c1[nH]c(=O)[nH]c(=O)[nH]1`: the compound was classed as inactive.
For `CNC`, the outcome was inactive.
The same measure, in the same setting: under `CC(=O)c1cc(C(C)(C)C)cc2c1CCC2(C)C` stands “inactive”.
Same read-out and setting: under `CCc1ccccc1N` stands “inactive”.
As to `O=C(CCl)CCl`, the AC50 was 54.6 µM (active).
Turning to `ClCc1ccccn1`, the compound was called inactive.
The same measure, in the same setting: under `O=C/C=C/c1ccccc1` stands “inactive”; under `CC(C#N)CCC#N` (stereo not drawn), “inactive”.
Same read-out and setting: for `C=CC(=O)OCCCCCC(C)C` the value was “inactive”.
Turning to `O=C1C(Cl)=C(Cl)C(=O)c2ccccc21`, the result was inactive.
Still for that read-out and setting: under `ClCC(Cl)CCl` stands “inactive”; under `COc1cc(OC)nc(NC(=O)NS(=O)(=O)c2ncccc2C(=O)N(C)C)n1`, “inactive”.
The same measure, in the same setting: under `ClC1=C(Cl)[C@]2(Cl)[C@H]3[C@H]([C@H]4C=C[C@H]3C4)[C@@]1(Cl)C2(Cl)Cl` stands “inactive”; under `COP(=S)(OC)Oc1cc(Cl)c(Cl)cc1Cl`, “inactive”; under `CCC(C)c1cccc(C(C)CC)c1O` (stereo not drawn), “inactive”.
Same read-out and setting: for `C=CC#N` the value was “inactive”.
As for `ClC(Cl)=C(Cl)C(Cl)=C(Cl)Cl`, the compound was classed as inactive.
Still for that read-out and setting: under `O=S(=O)(c1ccc(Cl)cc1)c1ccc(Cl)cc1` stands “inactive”.
On the same count and under the same terms, for `CCCCP(CCCC)CCCC` the value was “inactive”.
Same read-out and setting: under `CC(Br)C(=O)O` (stereo not drawn) stands “inactive”; under `Nc1ccc(-c2ccc(N)c(Cl)c2)cc1Cl`, “inactive”.
With `O=C(NCO)NCO`, the compound was called inactive.
The same measure, in the same setting: under `C=C(C)C#N` stands “inactive”.
On the same count and under the same terms, for `COc1cccc(C=O)c1` the value was “inactive”; for `OCC(O)CCl` (stereo not drawn), “inactive”.
The same measure, in the same setting: under `Cc1ccccc1C(=O)Nc1cccc(OC(C)C)c1` stands “inactive”; under `CC(C)(c1ccc(OCC2CO2)cc1)c1ccc(OCC2CO2)cc1` (stereo not drawn), “inactive”.
Consider `CCC[CH2][Sn]([CH2]CCC)([CH2]CCC)[O]C(=O)c1ccccc1`, for which the compound was called inactive.
On the same count and under the same terms, under `Nc1ccc(N=Nc2ccc(-c3ccc(N=Nc4c(S(=O)(=O)O)cc5cc(S(=O)(=O)O)c(N=Nc6ccccc6)c(O)c5c4N)cc3)cc2)c(N)c1` stands “inactive”.

Broadly, the AC50 is the midpoint of the concentration-response curve, whichever way the signal moves.
